Results from PubChem BioAssay (Tox21).
Results filed as inconclusive are left out. A call without a number means that no potency is given here. Activity calls are given as the source filed them. Unless noted, calls follow the shape of the dose curve; as a rule, active = well fitted curve in the direction sought with a large enough effect in the repeat runs; inconclusive = weak or mixed curves; inactive = no such curve, though single readings can be large; an effect the other way counts as inactive or inconclusive.

Experiments:
[1] = qHTS assay to identify small molecule antagonists of the thyroid receptor (TR) signaling pathway (AID 743065); also: series mostly up to about 70 µM; nearly all actives have a fitted effect of over 55% in size
Outline: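 GH3.TRE-Luc rat pituitary cells (two TREs driving luciferase) were dosed with compound, then stimulated with 1 nM T3 (final) for 23.5 h at 37 C. ONE-Glo luminescence was the read-out, with CellTiter-Fluor fluorescence as the cytotoxicity counter-screen.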

[2] = tested on: thyroid hormone receptor (rat, GH3 cells); assay: qHTS assay to identify small molecule agonists of the thyroid receptor (TR) signaling pathway (AID 743066; calls by dose curve)
[3] = biological target: Estrogen receptor (Homo sapiens) (UniProt P03372); assay: qHTS assay to identify small molecule antagonists of the estrogen receptor alpha (ER-alpha) signaling pathway (AID 743069; active = well fitted curve in the direction sought with a large enough effect in the signal ratio in the repeat runs, not every such curve was filed as active; the % refers to the signal ratio)
Chain of Estrogen receptor (Homo sapiens) (P03372 whole entry, looked up): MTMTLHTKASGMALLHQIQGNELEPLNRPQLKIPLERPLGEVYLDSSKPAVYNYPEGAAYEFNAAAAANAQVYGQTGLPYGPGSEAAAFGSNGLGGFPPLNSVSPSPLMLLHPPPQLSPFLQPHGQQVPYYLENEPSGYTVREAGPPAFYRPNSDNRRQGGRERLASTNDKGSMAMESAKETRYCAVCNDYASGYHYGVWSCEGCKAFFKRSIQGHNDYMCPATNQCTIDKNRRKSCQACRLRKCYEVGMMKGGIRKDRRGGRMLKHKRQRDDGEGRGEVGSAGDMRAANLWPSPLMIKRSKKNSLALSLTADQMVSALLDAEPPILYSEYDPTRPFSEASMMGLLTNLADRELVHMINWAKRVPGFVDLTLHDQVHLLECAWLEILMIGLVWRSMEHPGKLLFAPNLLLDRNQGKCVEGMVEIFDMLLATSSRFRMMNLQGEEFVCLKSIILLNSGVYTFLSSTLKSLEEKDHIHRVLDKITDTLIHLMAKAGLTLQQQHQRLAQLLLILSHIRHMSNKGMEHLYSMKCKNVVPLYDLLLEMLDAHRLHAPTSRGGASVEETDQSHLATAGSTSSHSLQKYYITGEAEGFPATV
Outline: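 HEK293 ER-alpha-UAS-bla GripTite cells, held overnight in 2% charcoal-stripped FBS, 5,000 cells/well, preincubated 4 h, then compound plus 17beta-estradiol for 18 h at 37C. Beta-lactamase read by LiveBLAzer B/G FRET substrate, 2 h at room temperature.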

[4] = qHTS assay to identify small molecule antagonists of the estrogen receptor alpha (ER-alpha) signaling pathway - cell viability counter screen (AID 743074; calls by dose curve;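 also: HEK293 cells carrying ER-alpha-UAS-bla reporter stimulated with 17beta-estradiol; nearly all actives have a fitted effect of over 45% in size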)
[5] = biological target: Estrogen receptor (Homo sapiens) (UniProt P03372); assay: qHTS assay to identify small molecule agonists of the estrogen receptor alpha (ER-alpha) signaling pathway (AID 743075; calls by dose curve)
[6] = biological target: Estrogen receptor (Homo sapiens) (UniProt P03372); assay: qHTS assay to identify small molecule agonists of the estrogen receptor alpha (ER-alpha) signaling pathway using the BG1 cell line (AID 743079); also: nearly all actives have a fitted effect of over 20% in size; also: potency is read from the fitted curve at half-maximal effect
[7] = qHTS assay to identify small molecule antagonists of the estrogen receptor alpha (ER-alpha) signaling pathway using the BG1 cell line (AID 743080; calls by dose curve;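 also: BG1 cells stimulated with 17beta-estradiol alongside compound; series mostly up to about 70 µM; nearly all actives have a fitted effect of over 25% in size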)
Outline: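 Readout is ONE-Glo luminescence, taken 30 min at room temperature after reagent addition, preceded by a CellTiter-Fluor viability read; BG1-Luc-4E2 cells had received compound and 17beta-estradiol for 21.5 h at 37 C.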

[8] = qHTS assay to identify small molecule antagonists of the estrogen receptor alpha (ER-alpha) signaling pathway using the BG1 cell line - cell viability counter screen (AID 743081);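 also: compound given together with 17beta-estradiol as the ER stimulus; series mostly up to about 70 µM; nearly all actives have a fitted effect of over 45% in size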
Aromatase (Homo sapiens) = Aromatase (Homo sapiens) (UniProt P11511); assay: qHTS assay to identify aromatase inhibitors (AID 743083); also: series mostly up to about 70 µM; nearly all actives have a fitted effect of over 55% in size
Chain of Aromatase (Homo sapiens) (P11511 whole entry, looked up): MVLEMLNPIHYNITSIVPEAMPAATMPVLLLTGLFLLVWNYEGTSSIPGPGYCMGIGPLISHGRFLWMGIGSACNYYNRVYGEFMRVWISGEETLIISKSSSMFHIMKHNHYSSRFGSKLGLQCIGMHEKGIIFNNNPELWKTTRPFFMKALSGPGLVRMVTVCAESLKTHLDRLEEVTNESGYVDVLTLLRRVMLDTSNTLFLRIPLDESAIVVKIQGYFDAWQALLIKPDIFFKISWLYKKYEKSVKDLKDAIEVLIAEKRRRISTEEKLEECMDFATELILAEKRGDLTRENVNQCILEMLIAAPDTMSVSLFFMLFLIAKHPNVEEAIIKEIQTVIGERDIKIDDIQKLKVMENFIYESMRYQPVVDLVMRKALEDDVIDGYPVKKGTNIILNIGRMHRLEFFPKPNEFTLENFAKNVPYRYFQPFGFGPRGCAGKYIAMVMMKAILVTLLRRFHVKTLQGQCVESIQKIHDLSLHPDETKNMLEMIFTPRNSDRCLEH

[9] = qHTS assay to identify aromatase inhibitors - cell viability counter screen (AID 743084);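 also: cells stimulated with testosterone during compound exposure; nearly all actives have a fitted effect of over 55% in size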

| Structure (SMILES) | Potency [1] | Potency [2] | Potency [3] | outcome [4] | Potency [5] | Potency [6] | Potency [7] | outcome [8] | Potency (Aromatase (Homo sapiens)) | Potency [9] |
| --- | --- | --- | --- | --- | --- | --- | --- | --- | --- | --- |
| O=C1C(CCS(=O)c2ccccc2)C(=O)N(c2ccccc2)N1c1ccccc1 (stereo not given) | inactive | inactive | inactive | inactive | inactive | inactive | inactive | inactive | inactive | inactive |
| Nc1cc(N)cc(C(=O)O)c1 | inactive | inactive | inactive | inactive | inactive | inactive | inactive | inactive | inactive | inactive |
| CCCC(C)C(=O)O (stereo not given) | inactive | inactive | inactive | inactive | inactive | inactive | inactive | inactive | inactive | inactive |
| Nc1nc2c(ncn2CCC(CO)CO)c(=O)[nH]1 | inactive | inactive | inactive | inactive | inactive | inactive | inactive | inactive | inactive | inactive |
| CC(C)(C)OC(=O)N1C[C@@H](F)C[C@H]1C(=O)O | inactive | inactive | inactive | inactive | inactive | inactive | inactive | inactive | inactive | inactive |
| O=C(O)c1cccc(C(=O)O)n1 | inactive | inactive | inactive | inactive | inactive | inactive | inactive | inactive | inactive | inactive |
| CC(C)=CC(=O)O | inactive | inactive | inactive | inactive | inactive | 54.5 µM (active) | inactive | inactive | inactive | inactive |
| C=C(C)C1CC=C(C)C(O)C1 (stereo not given) | inactive | inactive | inactive | inactive | inactive | inactive | inactive | inactive | inactive | inactive |
| CC(=O)O[C@H](CC(=O)[O-])C[N+](C)(C)C | inactive | inactive | inactive | inactive | inactive | inactive | inactive | inactive | inactive | inactive |
| Cc1ncc(CSSCc2cnc(C)c(O)c2CO)c(CO)c1O | inactive | inactive | inactive | inactive | inactive | inactive | inactive | inactive | inactive | inactive |
| COC(=O)CCCCCCCCC(=O)OC | inactive | inactive | inactive | inactive | inactive | inactive | inactive | inactive | inactive | inactive |
| C1CCCCCCCCCCC1 | inactive | inactive | inactive | inactive | inactive | inactive | inactive | inactive | inactive | inactive |
| CCCCCCCCCCCCCCCCCC(=O)OCCCCCCCCCCCCCC(C)C | inactive | inactive | inactive | inactive | inactive | 56.4 µM (active) | inactive | inactive | inactive | inactive |
| CCCOc1ccccc1-c1nc2n[nH]nc2c(=O)[nH]1 | inactive | inactive | inactive | inactive | inactive | inactive | inactive | inactive | inactive | inactive |
| CCCCN(CCO)CCO | inactive | inactive | inactive | inactive | inactive | inactive | inactive | inactive | inactive | inactive |
| Nc1ccc2cc(S(=O)(=O)O)ccc2c1 | inactive | inactive | inactive | inactive | inactive | inactive | inactive | inactive | inactive | inactive |
| CC12CCC(CC1=O)C2(C)C (stereo not given) | inactive | inactive | inactive | inactive | inactive | inactive | inactive | inactive | inactive | inactive |
| COCCOC(=O)CC#N | inactive | inactive | inactive | inactive | inactive | inactive | inactive | inactive | inactive | inactive |
| CCCCOCC(C)OCC(C)O (stereo not given) | inactive | inactive | inactive | inactive | inactive | inactive | inactive | inactive | inactive | inactive |
| NC(=O)c1c(Cl)cccc1Cl | inactive | inactive | inactive | inactive | inactive | inactive | inactive | inactive | inactive | inactive |
| CCCCNc1ccccc1 | inactive | inactive | inactive | inactive | inactive | inactive | inactive | inactive | inactive | inactive |
| Nc1ccn(C2CO[C@H](CO)O2)c(=O)n1 (stereo not given in full) | inactive | inactive | inactive | inactive | inactive | inactive | inactive | inactive | inactive | inactive |
| NCCNC(=O)c1ccc(Cl)cn1 | inactive | inactive | inactive | inactive | inactive | inactive | inactive | inactive | inactive | inactive |
| CC(=O)OC(C)(C)C | inactive | inactive | inactive | inactive | inactive | inactive | inactive | inactive | inactive | inactive |
| CC(C)COC(=O)C(C)C | inactive | inactive | inactive | inactive | inactive | inactive | inactive | inactive | inactive | inactive |

| Structure (SMILES) | Potency [1] | Potency [2] | Potency [3] | outcome [4] | Potency [5] | Potency [6] | Potency [7] | outcome [8] | Potency (Aromatase (Homo sapiens)) | Potency [9] |
| --- | --- | --- | --- | --- | --- | --- | --- | --- | --- | --- |
| CCC(C(=O)NC(N)=O)c1ccccc1 (stereo not given) | inactive | inactive | inactive | inactive | inactive | inactive | inactive | inactive | inactive | inactive |
| CC(C)(C)N(CCO)CCO | inactive | inactive | inactive | inactive | inactive | inactive | inactive | inactive | inactive | inactive |
| CC(=O)NC(Cc1ccccc1)C(=O)O (stereo not given) | inactive | inactive | inactive | inactive | inactive | inactive | inactive | inactive | inactive | inactive |
| COC(=O)c1ccc(C(=O)OC)c(C(=O)OC)c1 | inactive | inactive | inactive | inactive | inactive | inactive | inactive | inactive | inactive | inactive |
| CC1=CCC2C(C1)C2(C)C (stereo not given) | inactive | inactive | inactive | inactive | inactive | inactive | inactive | inactive | inactive | inactive |
| NC(N)=NS(=O)(=O)c1ccc(N)cc1 | inactive | inactive | inactive | inactive | inactive | inactive | inactive | inactive | inactive | inactive |
| Fc1ccccc1-c1ccccc1 | inactive | inactive | inactive | inactive | inactive | inactive | inactive | inactive | inactive | inactive |
| NC(=O)c1ncn([C@@H]2O[C@H](CO)[C@@H](O)[C@H]2O)c1O | inactive | inactive | inactive | inactive | inactive | inactive | inactive | inactive | inactive | inactive |
| CC(C)[C@H](N)C(=O)OCCOCn1cnc2c(=O)[nH]c(N)nc21 | inactive | inactive | inactive | inactive | inactive | inactive | inactive | inactive | inactive | inactive |
| CC1(C)SC(C)(C)SC(C)(C)S1 | inactive | inactive | inactive | inactive | inactive | inactive | inactive | inactive | inactive | inactive |
| COC[C@H](c1ccc(C(F)(F)F)cc1)N1CCN(C2(C)CCN(C(=O)c3c(C)ncnc3C)CC2)C[C@H]1C | inactive | inactive | inactive | inactive | inactive | inactive | inactive |  |  | inactive |
| OCC(CO)(CO)COCC(CO)(CO)CO | inactive | inactive | inactive | inactive | inactive | inactive | inactive | inactive | inactive | inactive |
| Nc1cc(C(Cl)=C(Cl)Cl)c(S(N)(=O)=O)cc1S(N)(=O)=O | inactive | inactive | inactive | inactive | inactive | inactive | inactive | inactive | inactive | inactive |
| CC(C)CCOC(=O)CC(C)C | inactive | inactive | inactive | inactive | inactive | inactive | inactive | inactive | inactive | inactive |
| O=Cc1ccccc1[N+](=O)[O-] | inactive | inactive | inactive | inactive | inactive | inactive | inactive | inactive | inactive | inactive |
| CN(C)C(=O)Nc1ccccc1 | inactive | inactive | inactive | inactive | inactive | inactive | inactive | inactive | inactive | inactive |
| CC(C)=CCC/C(C)=C/C(=O)O | inactive | inactive | inactive | inactive | inactive | inactive | inactive | inactive | inactive | inactive |
| CCCCCOC(=O)Nc1nc(=O)n([C@@H]2O[C@H](C)[C@@H](O)[C@H]2O)cc1F | inactive | inactive | inactive | inactive | inactive | inactive | inactive | inactive | inactive | inactive |
| CC(=O)CCc1ccc(O)cc1 | inactive | inactive | inactive | inactive | inactive | inactive | inactive | inactive | inactive | inactive |
| CCN(CC)S(=O)(=O)c1ccc(C(=O)O)cc1 | inactive | inactive | inactive | inactive | inactive | inactive | inactive | inactive | inactive | inactive |
| C=C[Si](OC)(OC)OC | inactive | inactive | inactive | inactive | inactive | inactive | inactive | inactive | inactive | inactive |
| O=C(O)CCNC(=O)c1ccc(N=Nc2ccc(O)c(C(=O)O)c2)cc1 | inactive | inactive | inactive | inactive | inactive | inactive | inactive |  | inactive |  |
| CC(C)(O)c1ccccc1 | inactive | inactive | inactive | inactive | inactive | inactive | inactive | inactive | inactive | inactive |
| CC/C=C\CCCCO | inactive | inactive | inactive | inactive | inactive | inactive | inactive | inactive | inactive | inactive |
| C[C@H](O)C(=O)Nc1c(I)c(C(=O)NC(CO)CO)c(I)c(C(=O)NC(CO)CO)c1I | inactive | inactive | inactive | inactive | inactive | inactive |  | inactive | inactive | inactive |
